Source: PubChem BioAssay AID504660 (National Center for Advancing Translational Sciences (NCATS), 2011)
Hit rate of the full screen: of about 360,000 compounds, about 3,700 (1%) were called active. Shown is part of a subset that was picked to be rich in actives. A number with no mark means an inactive call. Cut-off read from the data, not from the text of the source: active = activation above about 30%; inactive = the rest.

Target: D(1A) dopamine receptor (Homo sapiens) (UniProt P21728)
Assay: Allosteric Agonists of the Human D1 Dopamine Receptor: qHTS; note: 0% is about no effect
Details: HEK293 T-REx D1 cells, calcium flux, agonist mode; at 2 µM; hits give high values
Text: NIH Chemical Genomics Center [NCGC] NIH Molecular Libraries Probe Centers Network [MLPCN] MLPCN Grant: NS064831-01 Assay Submitter (PI): David Sibley Dopamine receptors (DARs) are involved in the etiology and/or therapy of a number of neuropsychiatric and endocrine disorders. For instance, all receptor-based antiparkinsonian drugs work via stimulating the D1 DAR subtype whereas all FDA-approved antipsychotic agents are antagonists of this receptor. […] There are three different types of allosteric modulators that we are seeking, two of which will stimulate or augment receptor signaling, allosteric agonists and potentiators, while the third, allosteric antagonists, will attenuate receptor signaling. The present primary screening assay measures compound agonism by tracking calcium flux in a […], inducible Hek293 Trex D1 cell line.
Freshly passaged cells are plated in 1536 well black, clear bottom plates at a density of 4000 cells/well in 3 ul of complete media containing 1x tetracycline inducer. After an overnight incubation at […] in 5% CO2, cells are loaded with 2 ul of the no wash Calcium Assay Kit (ABD Bioquest) and incubated at room temperature for 30 to 90 minutes. Agonist read: A 10 cycle (1 second/cycle) baseline measurement is taken and then the FDSS online 1536 pintool delivers 23 nl of compound library (as well as dopamine controls) to the plate. The plate is measured for kinetically at 1 cycle/sec for 180 seconds and is considered to be the agonist portion of the assay (eg, compounds which activate a positive calcium response during this portion are flagged as potential agonists). Following the 180 second read, 1 ul of either an EC20 (positive modulation assay) or EC80 (negative modulation assay) is delivered by an onboard pipette head. Measurements are taken kinetically for an additional 180 seconds.

Sequence of D(1A) dopamine receptor (Homo sapiens) (P21728 whole entry, looked up): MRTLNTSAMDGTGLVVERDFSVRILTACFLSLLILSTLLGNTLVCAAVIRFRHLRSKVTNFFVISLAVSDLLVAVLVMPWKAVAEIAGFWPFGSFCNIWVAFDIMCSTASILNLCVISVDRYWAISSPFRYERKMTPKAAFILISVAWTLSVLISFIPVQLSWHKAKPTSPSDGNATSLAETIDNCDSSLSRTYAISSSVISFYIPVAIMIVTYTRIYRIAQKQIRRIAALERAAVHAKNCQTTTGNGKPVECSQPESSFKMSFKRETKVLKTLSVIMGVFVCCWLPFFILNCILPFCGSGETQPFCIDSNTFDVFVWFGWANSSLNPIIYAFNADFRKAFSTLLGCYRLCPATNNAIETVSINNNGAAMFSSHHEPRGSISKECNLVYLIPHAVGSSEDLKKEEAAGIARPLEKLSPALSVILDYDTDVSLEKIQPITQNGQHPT

Compared with `COc1ccc(CNC(=O)C2CC(c3ccc(C(F)(F)F)cc3)=NO2)cc1` (stereo not given), `COc1ccc(C2=NOC(C(=O)NCc3ccco3)C2)cc1OC` (stereo not given) is lower in activation: 16.3% for the first, 1.23% for the second.

Going from `Cc1ccc(N(CC(=O)NCc2ccc(Cl)cc2)S(=O)(=O)N(C)C)cc1` to `COc1cccc(-n2ccn(CC(=O)NCc3ccc(C)cc3)c(=O)c2=O)c1`, the activation rises from -0.642% to 14.3%.

First: Cn1c(=O)c(C(=O)O)nn(-c2ccccc2)c1=O
Second: O=C(NC1CC(=O)N(c2ccccc2)C1)c1ccco1 (stereo not given)
The activation of the first is lower: 1.73% for the first, 2.23% for the second.

Going from `COc1cccc(NC(=O)CSC2=Nc3ccccc3C3=NC(CC(=O)NC4CCCCC4)C(=O)N23)c1` (stereo not given) to `COc1cccc(N=C2SC(C(=O)Nc3cccc(Cl)c3)CC(=O)N2C)c1` (stereo not given), the activation rises from 0.2% to 25.2%.

Going from `CCCN(CCC)C(=O)C1CCCN(c2ncnc3c2nc2n3CCCCC2)C1` (stereo not given) to `O=C(CCc1nc(CN2CCN(S(=O)(=O)c3ccc(Cl)cc3)CC2)no1)N1CCCCC1`, the activation rises from -0.793% to 12.7%.

Compared with `COc1ccc(NC(=O)N2CCCn3nc(C)cc32)cc1OC`, `CCOC(=O)c1c(C)[nH]c(CCC(=O)Nc2ccc(OC)c(OC)c2)c1C` is higher in activation: -0.666% for the first, -0.109% for the second.

First: COc1ccc(CNC(=O)CS(=O)Cc2nc(-c3cccc(C)c3)oc2C)cc1 (stereo not given)
Second: Cc1ccc(-c2nc(CS(=O)CC(=O)NC3CCCC3)c(C)o2)cc1 (stereo not given)
The activation of the first is higher: 3.98% for the first, -0.511% for the second.

First: Cc1ccc(-c2nnc(Nc3cccc(Br)c3)c3ccccc23)cc1S(=O)(=O)NCC1CCCO1 (stereo not given)
Second: O=S(=O)(Nc1cccc2cccnc12)c1cccc2cccnc12
The activation of the first is lower: 3.26% for the first, 23.3% for the second.

First: Cc1nc2c(c(=O)n1Cc1ccco1)c1nc3ccccc3nc1n2Cc1ccccc1
Second: O=C(O)c1c(CNCc2cccc(F)c2)c2ccccc2n1Cc1ccccc1
The activation of the first is higher: 0.836% for the first, -1.09% for the second.

Compared with `Cc1cc(OCC(=O)N(C)c2c(N)n(Cc3ccccc3)c(=O)[nH]c2=O)c(C(C)C)cc1Cl`, `COc1cc(OC)c(NC(=O)C2CCCN2C(=O)OCc2ccccc2)cc1Cl` (stereo not given) is higher in activation: -0.311% for the first, -0.285% for the second.

Compared with `CCOCCCNC(=O)c1c(NC(=O)Cc2coc3ccc(C)cc23)sc2c1CCC2`, `CCc1c(C)sc(NC(=O)c2cccs2)c1C(N)=O` is lower in activation: 6.68% for the first, 0.933% for the second.

First: CCOC(=O)c1ccc(-c2ccc(/C=C(\C#N)C(=O)Nc3ccc(C)cc3)o2)cc1
Second: Cc1ccc(Cl)cc1NC(=O)/C(C#N)=C\c1cn(Cc2ccc(F)cc2)c2ccccc12
The activation of the first is higher: 6.86% for the first, 6.19% for the second.

Going from `Cc1ccc2nc(/C(C#N)=C/c3ccccc3F)[nH]c2c1` to `Cc1nc(-c2ccc(Cl)cc2)sc1C1(C)CC(c2ccccc2F)=NO1` (stereo not given), the activation rises from -1.08% to 6.23%.

Compared with `O=C(Nc1c(C(=O)N2CCN(c3ccc(F)cc3)CC2)oc2ccccc12)c1ccco1`, `Cc1ccccc1OCC(=O)Nc1c(C(=O)Nc2ccccc2F)oc2ccccc12` is higher in activation: 3.39% for the first, 20.7% for the second.

Compared with `COC(=O)c1cc(S(=O)(=O)N2CCN(c3cc(Cl)ccc3C)CC2)c[nH]1`, `CCc1nc(-c2cc(S(=O)(=O)N3CCN(c4ccc(OC)cc4)CC3)ccc2OC)no1` is lower in activation: 6.55% for the first, 4.75% for the second.

Going from `CN=C1S/C(=C\c2ccc(Sc3ccc(Cl)cc3)o2)C(=O)N1C` to `Cc1nc(C(=O)Nc2ccc(Cl)cc2)sc1C1(C)CC(c2ccccc2)=NO1` (stereo not given), the activation rises from -0.0809% to 6.69%.

Compared with `O=C(NC(=S)Nc1cc(C(F)(F)F)ccc1N1CCOCC1)c1ccc(-c2cccc(Cl)c2)o1`, `COc1cc(C(=O)NCC(c2ccc(Cl)cc2)N2CCOCC2)cc(OC)c1OC` (stereo not given) is lower in activation: 4.39% for the first, -0.448% for the second.

Compared with `Cc1ccc2[nH]c(=O)c(-c3nc4c(C)cccn4c3NCc3ccco3)cc2c1`, `Cc1cc(=O)c2cc(C(=O)Nc3cccc(C)c3C)ccc2[nH]1` is lower in activation: 1.97% for the first, -0.195% for the second.

Going from `COC(=O)CN1C(=O)CSc2ccc(S(=O)(=O)Nc3cc(C)ccc3C)cc21` to `CCN(CC)S(=O)(=O)c1ccc2c(c1)N(CC(=O)NCC(C)c1ccccc1)C(=O)CO2` (stereo not given), the activation rises from -2.48% to 4.4%.

Compared with `Cc1c(Cl)cccc1NC(=O)C(=O)NCCc1csc2nc(-c3ccccc3F)nn12`, `COc1ccc(-c2nc3scc(CCNS(=O)(=O)c4cc(F)ccc4OC)n3n2)cc1OC` is lower in activation: 8.86% for the first, -4.62% for the second.

Going from `COc1cc(OC)cc(C(=O)Nc2cc3nn(-c4ccccc4)nc3cc2Cl)c1` to `Cc1c(NC(=O)c2cc(-c3ccc(Cl)s3)nc3ccccc23)c(=O)n(-c2ccccc2)n1C`, the activation rises from 0.0669% to 0.635%.

Going from `CC(C)(C)C(=O)/C(C#N)=C/c1ccc(O)cc1` to `COc1cccc(C(=O)NNC(=O)/C=C/c2ccccc2)c1`, the activation falls from 6.88% to 1.13%.

Compared with `CCN(CC)c1ccc(NC(=O)Cn2nc3c(cc2=O)CCCC3)c(C)c1`, `CCN(CC)c1ccc(NC(=O)CN2C(=O)c3cccnc3Oc3ccc(Cl)cc32)c(C)c1` is higher in activation: -0.284% for the first, 1.12% for the second.

Going from `CCc1c(C)sc(NC(=O)C2c3ccccc3Oc3ccccc32)c1C(=O)OC(C)C` to `CCc1ccccc1NC(=O)c1sc2nc3c(cc2c1N)CN(Cc1ccccc1)CC3`, the activation rises from -0.651% to 0.298%.

Going from `O=C(CSc1oc(-c2ccco2)nc1S(=O)(=O)c1ccccc1)c1ccc(Cl)cc1` to `CCOc1ccc(CNC(=O)c2ccc(CS(=O)c3ccccc3)o2)cc1` (stereo not given), the activation falls from 5.58% to 0.22%.

First: COc1ccc(Nc2cc(C(=O)NCCCN(C)c3ccccc3)c3ccccc3n2)c(OC)c1
Second: CCCCN(CCCNC(=O)c1cc(Nc2ccccc2OC)nc2ccccc12)c1ccccc1
The activation of the first is higher: 1.01% for the first, 0.606% for the second.

Going from `COc1ccccc1Nc1c2c(nc3ccc(NC(=O)/C=C/c4cc(OC)c(OC)c(OC)c4)cc13)CCCC2` to `COc1cc(-c2cc3n(C)c(C)c(CCC(=O)Nc4ccc(F)cc4)c(=O)n3n2)cc(OC)c1OC`, the activation rises from -0.5% to 0.314%.

Going from `CCCCCOC(=O)c1ccc(N2C(=O)C3C4C=CC(C4)C3C2=O)cc1` (stereo not given) to `O=C(OCCN=C1NS(=O)(=O)c2ccccc21)c1cccc([N+](=O)[O-])c1`, the activation falls from 19.5% to 3%.

Going from `Cc1[nH]c2ccccc2c1C(c1ccccc1)c1cccs1` (stereo not given) to `Cc1ccc(CNC(=O)c2ccccc2CCc2ccccc2)cc1`, the activation rises from 0.783% to 4.45%.

Going from `Cc1ccc(CNC(=O)Cn2c(=O)ccc3cc(S(=O)(=O)N4CCCC4)ccc32)cc1` to `CC(=O)N1CCN(C(=O)c2cc(-c3ccc(Cl)s3)nc3ccccc23)CC1`, the activation rises from -0.173% to -0.053%.

Compared with `CCOc1ccc(Cn2nnc(C(=O)Nc3ccc(OC)cc3OC)c2N)cc1`, `COc1ccc(-c2nc3nc(C)cc(C)n3c2Nc2c(C)cccc2C)cc1` is higher in activation: 6.39% for the first, 7.65% for the second.

First: O=[S+]([O-])(c1ccc2c(c1)OCCO2)N1CCN([S+](=O)([O-])c2c(Cl)cc(Cl)cc2Br)CC1
Second: c1ccc2cc(OCCN3CCCC3)ccc2c1
The activation of the first is lower: 0.0145% for the first, 5.59% for the second.

Compared with `CSc1nc(-c2ccc(F)cc2)nc2c1Cc1c(CO)cnc(C)c1O2`, `COc1cccc(-c2ccc3c(c2)S(=O)(=O)c2cccc(C(=O)O)c2C3=O)c1OC` is lower in activation: 1.34% for the first, 0.629% for the second.

Going from `N#CC1(NC(=O)COC(=O)CCN=C2NS(=O)(=O)c3ccccc32)CCCCC1` to `Cc1nn(CCOc2ccccc2)c(=O)n1-c1ccccc1F`, the activation falls from 4.55% to 1.91%.

First: COc1cc(CNC2CCCCC2)c(Br)cc1OC1CCCC1
Second: Cc1cc(OCCN2CCCC2)ccc1C(C)C
The activation of the first is higher: 10.2% for the first, 2.99% for the second.

`CC(C)(C)c1ccc(Oc2ccc(N)cc2)cc1` was tested, and the activation was 5.93%.

With `O=C(NCc1cc(C(F)(F)F)cc(C(F)(F)F)c1)C1CC(c2cccc(F)c2)=NO1` (stereo not given) the activation was 44.2% (active).
`Cc1cccc(-c2nc(CS(=O)CC(=O)NC(C)CCc3ccccc3)c(C)o2)c1` (stereo not given) was tested, and the activation was 33.5% (active).
With `Cc1cc2nc3c(=O)n(Cc4ccccc4)c(=O)[nH]c3nc2cc1N` the activation was 368% (active).
`Cc1ccc2nc(/C(C#N)=C/c3ccc(-c4ccc(C(=O)OC(C)C)cc4)o3)[nH]c2c1` was tested, and the activation was 165% (active).
`O=C(O)C(c1ccccc1)N1C(=O)/C(=C\c2ccc(-c3cccc(Cl)c3)o2)SC1=S` (stereo not given) was tested, and the activation was 33.5% (active).
With `CCCN(CCC)c1nc2c(C)cccn2c(=O)c1/C=C1/SC(=S)N(Cc2ccco2)C1=O` the activation was 48.8% (active).
With `O=C(/C=C(O)/C=C/c1ccc(O)cc1)/C=C/c1ccc(O)cc1` the activation was 432% (active).
For `CCc1c(C)sc(NC(=O)c2ccc(Br)o2)c1C(=O)OC`, the activation was 32.9% (active).
In the case of `COc1ccccc1Nc1cc(C(=O)NCCCN(C)C2CCCCC2)c2ccccc2n1`, the activation is reported as 183% (active).
With `CCCCCCCCCCOC(=O)C[N+](C)(C)CC1CCCCC1O` (stereo not given) the activation was 31.1% (active).
For `CCOc1ccc(Cn2nnc(C(=O)NCc3ccccc3)c2N)cc1`, the activation was 36.7% (active).
`CCOc1ccc(CNC(=O)c2cc(-c3ccc(Cl)s3)nc3ccccc23)cc1` was tested, and the activation was 36.4% (active).
For `c1ccc(C[C@H]2CNCCN2CCC23CC4CC(CC(C4)C2)C3)cc1`, the activation was 39.5% (active).
For `O=C(CCCN=C1NS(=O)(=O)c2ccccc21)OCC(=O)c1ccc(F)c(F)c1`, the activation was 68.2% (active).
In the case of `COc1cc(CNC2CCCC2)c(Br)cc1OCc1ccccc1`, the activation is reported as 42.3% (active).
In the case of `Cc1nc(C(=O)NCc2ccccc2)sc1C1(C)CC(c2cccnc2)=NO1` (stereo not given), the activation is reported as 41.4% (active).
With `Cc1ccc(CNC(=O)c2cccc3c2C(=O)c2ccc(N4CCC(C)CC4)cc2S3(=O)=O)cc1` the activation was 179% (active).
For `CC(C)(c1ccccc1)c1ccc(OCCN2CCCC2)cc1`, the activation was 35.8% (active).
With `CC(C)(c1ccccc1)c1ccc(OCCN)cc1` the activation was 63.3% (active).
